Assay [1] in a line: Nuclear factor erythroid 2-related factor 2/antioxidant responsive element (Nrf2/ARE) small molecule agonists: qHTS cell viability counter screen in human keratinocytes (AID 1919968; active = well fitted curve in the direction sought with a large enough effect in the repeat runs; an effect the other way counts as inactive or inconclusive; note: nearly all actives have a fitted effect of over 55% in size). The gist of the method:
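Cytotoxicity was multiplexed with the Nrf2/ARE luciferase assay in the same wells. Stably transfected HaCaT keratinocytes were treated with test compounds for 23 h at 37 C. Cell viability was then measured by CellTiter-Fluor fluorescence.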

Assay [2] in a line: Nuclear factor erythroid 2-related factor 2/antioxidant responsive element (Nrf2/ARE) small molecule agonists: luciferase reporter gene qHTS assay in human keratinocytes (AID 1919969). Note: nearly all actives have a fitted effect of over 35% in size. Note: potency is the fitted concentration of half-maximal effect.
For assay [3], the target named is Gonadotropin-releasing hormone receptor (Homo sapiens) (UniProt P30968). Briefly: Human gonadotropin-releasing hormone receptor (GnRHR) small molecule agonists, calcium flux assay in GnRHR-HEK293 cells (AID 1920063). Note: nearly all actives have a fitted effect of over 35% in size. Summed up: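 Agonist activity was measured as intracellular calcium flux in HEK293 cells engineered to stably express human GnRHR. After dye loading for 1 hour at 37 C, compounds in DMSO were added and fluorescence was followed for 3 minutes.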

Assay [4] has as its target KiSS-1 receptor (Homo sapiens) (UniProt Q969F8). Description: Human kisspeptin (KISS1R) small molecule agonists, calcium flux assay in KISS1R-HEK293 cells (AID 1920064; active = well fitted curve in the direction sought with a large enough effect in the repeat runs; an effect the other way counts as inactive or inconclusive). The gist of the method: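 Agonist activity is monitored as intracellular calcium rise in engineered HEK293 cells carrying human KISS1R. Cells are dye-loaded for 1 h at 37 C before compound addition, and fluorescence is recorded for 3 min.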

Assay [5] is described as follows: p53 small molecule agonists, cell-based qHTS assay with human liver microsomes: qHTS cell viability counter screen (AID 1963579). Note: nearly all actives have a fitted effect of over 45% in size. The gist of the method:
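Cytotoxicity counter screen: p53RE-bla, 4,000 cells/well; 5 h settle, 37 C/5% CO2; cpd + HLM 0.5 mg/mL + NADPH 0.5 mg/mL (final); 16 h, 37 C; CellTiter-Glo, 30 min RT, luminescence.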

Assay [6] is described as follows: p53 small molecule agonists, cell-based qHTS assay with rat liver microsomes: qHTS cell viability counter screen (AID 1963580). Note: nearly all actives have a fitted effect of over 45% in size. Summed up:
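Rat liver microsome (0.5 mg/mL final) and NADPH (0.5 mg/mL final) co-incubation with compounds for 16 h at 37 C on HCT-116 p53RE-bla cells; cytotoxicity taken from intracellular ATP luminescence.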

Assay [7] is described as follows: p53 small molecule agonists, cell-based qHTS assay: qHTS cell viability counter screen (AID 1963581). Note: nearly all actives have a fitted effect of over 45% in size. The gist of the method: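 Viability was counter-screened in parallel with the p53 agonist reporter by measuring intracellular ATP luminescence in the same HCT-116 p53RE-bla wells after 16 h compound treatment at 37 C.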
Assay [8] has as its target 5-hydroxytryptamine receptor 2A (Homo sapiens) (UniProt P28223). Briefly: 5-hydroxytryptamine receptor 2A (HTR2A) small molecule antagonists, cell-based qHTS assay (AID 1963586). Note: nearly all actives have a fitted effect of over 45% in size. Note: potency is the fitted concentration of half-maximal effect. The gist of the method:
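CHO cells stably expressing human HTR2A were plated for 18 h at 37 C, then loaded with calcium dye for 1 h. Compounds were preincubated 5 min at room temperature before DOI (4 nM solution) was added. Kinetic fluorescence was read for 3 min.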

The target is the same in assay [9]. Description: 5-hydroxytryptamine receptor 2A (HTR2A) small molecule agonists, cell-based qHTS assay (AID 1963587). Note: nearly all actives have a fitted effect of over 30% in size. The gist of the method: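 Kinetic calcium-flux fluorescence (2 min, 1 sec intervals) after compound addition in agonist mode. HTR2A-CHO cells were cultured 18 h, then dye-loaded 1 h at 37 C.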
The target of assay [10] is Muscarinic acetylcholine receptor M1 (Homo sapiens) (UniProt P11229). Description: Cholinergic receptor muscarinic 1 (CHRM1) small molecule antagonists, cell-based qHTS assay (AID 1963588). Note: nearly all actives have a fitted effect of over 40% in size. Summed up: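 Compounds were tested at 15 concentrations in three independent runs. Dye-loaded CHRM1-CHO cells were exposed 5 min at room temperature before stimulation by acetylcholine added at 50nM. Intracellular calcium was read kinetically on FDSS for 3 min.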

Assay [11] shares this target. Briefly: Cholinergic receptor muscarinic 1 (CHRM1) small molecule agonists, cell-based qHTS assay (AID 1963589). Note: nearly all actives have a fitted effect of over 35% in size. Summed up:
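Cells were plated and incubated 18 h at 37 C/5% CO2, loaded with calcium dye for 1 h at 37 C, then treated with compounds in DMSO. Fluorescence was recorded kinetically at 1 sec intervals.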

The nature of assay [12]: cAMP Responsive Elements (CRE) small molecule agonists, cell-based qHTS assay (AID 1963590). Summed up:
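Cells carrying a CRE-driven beta-lactamase reporter (HEK 293T) are seeded, incubated overnight (18 h), and treated with test compounds for 3 h at 37 C; reporter activity is then detected with a FRET substrate after 2 h at room temperature.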

Assay [13] in a line: cAMP Responsive Elements (CRE) small molecule antagonists, cell-based qHTS assay (AID 1963591; active = well fitted inhibition curve with a large enough effect in the signal ratio in the repeat runs, not every such curve was filed as active; the % refers to the signal ratio). Summed up: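 Cells (CRE-bla HEK 293T, DMEM with 10% dialyzed FBS and 25 mM HEPES) are seeded and incubated 18 h. Compounds are added with NKH477 agonist at 0.25 uM final for 3 h, then FRET substrate for 2 h.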
Assay [14] deals with D(2) dopamine receptor (Homo sapiens) (UniProt P14416). Briefly: Dopamine D2 receptor (DRD2) small molecule agonists, cell-based qHTS assay (AID 1963594). Note: nearly all actives have a fitted effect of over 35% in size. The gist of the method: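 cAMP accumulation in DRD2-HEK293 cells measured by HTRF after 1 h detection; compounds added 10 min before NKH477 (200nM […]) forskolin-analogue stimulation, 30 min at room temperature, with Ro20-1724 present at 0.1 mM final.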

Assay [15] has the same target. Description: Dopamine D2 receptor (DRD2) small molecule antagonists, cell-based qHTS assay (AID 1963595; active = well fitted inhibition curve with a large enough effect in the signal ratio in the repeat runs, with a control signal flat; the % refers to the signal ratio; note: potency is the fitted concentration of half-maximal effect). Summed up:
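HTRF cAMP read-out at 665 and 620 nm emission (340 nm excitation). Antagonist mode: compounds were tested against 12 nM quinpirole in DRD2-HEK293 cells, with 200 nM NKH477 raising cAMP and 0.1 mM Ro20-1724 blocking its breakdown.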

The nature of assay [16]: G protein-coupled receptor (GPCR) small molecule agonists, calcium flux assay: HEK293 wild type cell line counter screen (AID 1920065). The gist of the method: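 Seed cells, incubate 18 h (37 C, 5% CO2); add calcium dye, 1 h at 37 C; pin-transfer compounds, ATP control or DMSO; read fluorescence 480/540 nm each second for 3 min.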
The nature of assay [17]: p53 small molecule agonists, cell-based qHTS assay with human liver microsomes (AID 1963577). Summed up: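 Fluorescence of the beta-lactamase reporter in p53RE-bla cells, detected with LiveBLAzer substrate (2 h, room temperature, dark), served as the read-out after 16 h compound exposure at 37 C with human liver microsomes and NADPH, each 0.5 mg/mL final.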
The nature of assay [18]: p53 small molecule agonists, cell-based qHTS assay with rat liver microsomes (AID 1963578). The gist of the method:
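Cells carrying a p53 response element–beta-lactamase reporter were plated and rested 5 h, then dosed with compound in DMSO plus rat liver microsomes and NADPH, each at 0.5 mg/mL final. After 16 h at 37 C, LiveBLAzer substrate was added for 2 h.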

Assay [19] concerns the target Beta-2 adrenergic receptor (Homo sapiens) (UniProt P07550). Description: Adrenergic beta2 receptor (ADRB2) small molecule antagonists, cell-based qHTS assay (AID 1963592). Note: series mostly up to about 92 µM; nearly all actives have a fitted effect of over 50% in size. The gist of the method: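 Assay format: CHO-ADRB2 cells, 18-20hr seeding at 37C/5% CO2, then compound plus 1nM isoproterenol agonist mix for 0.5hr RT. Homogeneous time-resolved fluorescence cAMP detection after 1hr, expressed as 665/615 nm ratio.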

For assay [20] the target is unchanged. Briefly: Adrenergic beta2 receptor (ADRB2) small molecule agonists, cell-based qHTS assay (AID 1963593).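 Note: CHO cells stably overexpressing human ADRB2.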 The gist of the method:
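CHO cells stably over-expressing ADRB2 were plated overnight at 37C, then dosed with compounds plus a stimulation mix containing 100uM IBMX and 25uM Ro-20-1724 for 0.5hr at room temperature. cAMP was measured by HTRF competition, 1hr.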

Values joined by “and” are separate entries in the source; they are usually repeats but may differ in a detail not shown here. Equal values may be shown once. Inconclusive results are not listed. Some compounds were tested as several samples or in several runs, with calls that do not always agree. Active and inactive are the calls of the source. Unless noted, calls come from the whole dose curve.

KiSS-1 receptor (Homo sapiens), sequence (Q969F8 whole entry, looked up): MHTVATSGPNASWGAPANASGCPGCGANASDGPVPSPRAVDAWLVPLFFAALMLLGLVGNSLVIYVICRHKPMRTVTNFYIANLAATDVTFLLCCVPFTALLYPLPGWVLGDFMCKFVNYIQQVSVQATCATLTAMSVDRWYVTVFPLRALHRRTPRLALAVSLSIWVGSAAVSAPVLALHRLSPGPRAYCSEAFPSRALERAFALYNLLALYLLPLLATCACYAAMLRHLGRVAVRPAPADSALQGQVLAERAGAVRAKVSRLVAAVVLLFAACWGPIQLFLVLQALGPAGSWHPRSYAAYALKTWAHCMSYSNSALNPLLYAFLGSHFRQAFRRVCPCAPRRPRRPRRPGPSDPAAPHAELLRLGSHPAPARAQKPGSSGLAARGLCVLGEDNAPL
Beta-2 adrenergic receptor (Homo sapiens), sequence (P07550 whole entry, looked up): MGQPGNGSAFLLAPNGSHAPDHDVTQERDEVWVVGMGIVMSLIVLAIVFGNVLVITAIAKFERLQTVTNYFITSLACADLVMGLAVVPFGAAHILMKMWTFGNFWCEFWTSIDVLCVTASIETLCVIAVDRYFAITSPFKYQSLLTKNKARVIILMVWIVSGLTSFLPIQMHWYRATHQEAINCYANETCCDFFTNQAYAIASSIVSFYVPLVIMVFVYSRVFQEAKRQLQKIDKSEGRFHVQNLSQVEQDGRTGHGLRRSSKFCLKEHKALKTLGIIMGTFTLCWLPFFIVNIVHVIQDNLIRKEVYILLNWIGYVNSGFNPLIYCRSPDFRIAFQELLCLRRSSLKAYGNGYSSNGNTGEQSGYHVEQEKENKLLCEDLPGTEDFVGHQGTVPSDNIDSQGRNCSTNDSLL
Muscarinic acetylcholine receptor M1 (Homo sapiens), sequence (P11229 whole entry, looked up): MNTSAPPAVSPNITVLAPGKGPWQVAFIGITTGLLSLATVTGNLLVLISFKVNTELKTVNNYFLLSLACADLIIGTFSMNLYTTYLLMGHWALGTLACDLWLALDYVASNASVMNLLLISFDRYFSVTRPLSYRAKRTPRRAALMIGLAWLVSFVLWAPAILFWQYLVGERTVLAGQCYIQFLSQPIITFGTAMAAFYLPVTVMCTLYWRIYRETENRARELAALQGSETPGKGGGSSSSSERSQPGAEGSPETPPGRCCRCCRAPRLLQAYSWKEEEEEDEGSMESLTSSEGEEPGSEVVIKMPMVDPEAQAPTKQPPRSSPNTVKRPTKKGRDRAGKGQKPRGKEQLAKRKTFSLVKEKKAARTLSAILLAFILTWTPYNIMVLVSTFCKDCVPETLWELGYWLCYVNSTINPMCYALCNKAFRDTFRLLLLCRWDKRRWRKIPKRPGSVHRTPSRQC
D(2) dopamine receptor (Homo sapiens), sequence (P14416 whole entry, looked up): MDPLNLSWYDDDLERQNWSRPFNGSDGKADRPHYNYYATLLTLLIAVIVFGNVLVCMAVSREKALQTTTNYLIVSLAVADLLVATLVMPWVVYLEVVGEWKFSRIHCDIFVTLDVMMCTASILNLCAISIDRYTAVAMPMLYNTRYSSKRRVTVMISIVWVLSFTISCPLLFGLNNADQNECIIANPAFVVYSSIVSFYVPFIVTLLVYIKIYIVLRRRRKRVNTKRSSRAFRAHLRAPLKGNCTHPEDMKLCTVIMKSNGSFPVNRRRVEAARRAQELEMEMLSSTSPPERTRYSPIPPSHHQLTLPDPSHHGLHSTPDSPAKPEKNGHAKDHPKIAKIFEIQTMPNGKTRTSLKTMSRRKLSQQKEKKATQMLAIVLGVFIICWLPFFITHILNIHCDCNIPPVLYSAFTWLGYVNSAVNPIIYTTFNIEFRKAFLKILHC
5-hydroxytryptamine receptor 2A (Homo sapiens), sequence (P28223 whole entry, looked up): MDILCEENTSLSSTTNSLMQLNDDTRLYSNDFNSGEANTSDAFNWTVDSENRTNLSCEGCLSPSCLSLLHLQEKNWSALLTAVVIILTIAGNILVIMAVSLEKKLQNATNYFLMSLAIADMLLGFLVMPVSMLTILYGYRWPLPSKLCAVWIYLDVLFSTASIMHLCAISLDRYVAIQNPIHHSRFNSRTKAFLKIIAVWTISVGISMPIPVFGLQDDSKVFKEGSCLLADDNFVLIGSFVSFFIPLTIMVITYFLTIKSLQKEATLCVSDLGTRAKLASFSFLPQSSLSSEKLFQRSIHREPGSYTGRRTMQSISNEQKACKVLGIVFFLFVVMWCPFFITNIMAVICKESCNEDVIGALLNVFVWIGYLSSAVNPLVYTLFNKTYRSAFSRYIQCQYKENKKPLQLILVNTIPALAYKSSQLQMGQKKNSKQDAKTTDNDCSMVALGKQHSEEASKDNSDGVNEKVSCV
Gonadotropin-releasing hormone receptor (Homo sapiens), sequence (P30968 whole entry, looked up): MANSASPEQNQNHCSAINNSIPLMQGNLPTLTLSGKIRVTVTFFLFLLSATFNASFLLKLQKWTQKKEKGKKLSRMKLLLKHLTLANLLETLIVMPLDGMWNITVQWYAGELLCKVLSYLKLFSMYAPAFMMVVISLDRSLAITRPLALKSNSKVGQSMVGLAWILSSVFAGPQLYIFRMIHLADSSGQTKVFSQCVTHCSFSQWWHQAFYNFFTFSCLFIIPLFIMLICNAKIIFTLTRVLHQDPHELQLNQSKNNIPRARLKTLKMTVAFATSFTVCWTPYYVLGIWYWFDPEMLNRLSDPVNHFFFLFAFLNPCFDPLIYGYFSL

`CCO[Si](CCC#N)(OCC)OCC`: the Potency result in assay [1], in [2], in [3], in assay [4], in [5] and in assay [6] was “inactive” in each case. Further, the Potency result in [7], in assay [8], in assay [9], in [10], in assay [11] and in assay [12] was “inactive” in each case. Besides, the Potency result in assay [13], in assay [14] and in [15] was “inactive” each time.

As to `NC(=O)N/N=C/c1ccc([N+](=O)[O-])o1`, the Potency entry in assay [1], in assay [3], in assay [16], in [17], in assay [18] and in [5] was “inactive” in each case. In addition, the Potency result in assay [6], in assay [7], in assay [8], in assay [9], in [10] and in assay [11] was “inactive” throughout. Also, the Potency entry in [12], in assay [13], in [19], in assay [20] and in assay [14] was “inactive” each time. The Potency result in [2] is “inactive and 30.6 µM (active)”.

For the compound `NNC(=O)c1ccncc1`, the Potency result in [1], in [2], in assay [3], in assay [4], in [18] and in [5] was “inactive” in each case. In addition, the Potency entry in assay [6], in [7], in assay [12], in [13], in [19] and in assay [20] was “inactive” throughout. Moreover, the Potency result in [14] and in assay [15] was “inactive” each time.

In the case of `CCc1cccc(CC)c1N`, the Potency result in assay [1], in [2], in assay [3], in assay [16], in [17] and in assay [18] was “inactive” in each case. Also, the Potency result in assay [5], in assay [6], in assay [7], in assay [8], in [9] and in [10] was “inactive” each time. Besides, the Potency entry in assay [11], in [12], in [13], in [19], in assay [20] and in assay [14] was “inactive” in each case. Besides, the Potency entry in assay [15] was “inactive”.

On to `O=C(O)c1ccccc1`, for which the Potency result in assay [1], in assay [2], in assay [3], in [4], in assay [5] and in assay [6] was “inactive” each time. Besides, the Potency entry in [7], in assay [12], in [13], in [19], in assay [20] and in assay [14] was “inactive” each time. In addition, in assay [15], the Potency result was “inactive”.

Regarding `COC(=O)c1ccccc1`, the Potency result in [1], in assay [2], in assay [3], in assay [16], in assay [17] and in [18] was “inactive” each time. Besides, the Potency entry in assay [5], in assay [6], in [7], in [8], in [9] and in assay [10] was “inactive” in each case. The Potency result in assay [11], in assay [12], in assay [13], in [19], in [14] and in assay [15] was “inactive” throughout.

`CCCCC(CC)COC(=O)/C=C/c1ccc(OC)cc1` (stereo not given): the Potency entry in assay [1], in assay [2], in [3], in [16], in [17] and in assay [18] was “inactive” throughout. Moreover, the Potency result in [5], in assay [6], in [7], in [8], in assay [9] and in assay [10] was “inactive” each time. Also, the Potency entry in assay [11], in [12], in assay [13], in assay [19], in [20] and in assay [14] was “inactive” throughout. Moreover, in [15], the Potency entry was “inactive”.

On to `CCC(Cc1c(I)cc(I)c(N)c1I)C(=O)O` (stereo not given), for which the Potency result in assay [1], in [2], in assay [3], in assay [16], in assay [17] and in [18] was “inactive” in each case. In addition, the Potency result in [5], in assay [6], in assay [7], in assay [9], in assay [10] and in assay [11] was “inactive” each time. Moreover, the Potency result in assay [12], in assay [13], in [19], in assay [20] and in assay [14] was “inactive” throughout. For the same compound, the Potency result in assay [8] was “inactive and 3.65 µM (active)”; in assay [15], “inactive and 10.6 µM (active)”.

For the origin of these results see PubChem BioAssay (Tox21).
